Broadly, the inhibition is the relative decrease from the control value, in per cent.

Each structure is given as a SMILES string. In all, about 93,000 compounds went through this assay and about 500 (0.54%) were called active. The full list was thinned out, with actives kept by preference. A number with no mark means an inactive call.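 Rule for the calls: active = primary inhibition of 50% or more at 10 µM, then 40% or more on retest; inactive = the rest.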

Integrin beta-2 (Homo sapiens) + Integrin alpha-M (Homo sapiens), sequence (P05107 whole entry, looked up, other chains not shown): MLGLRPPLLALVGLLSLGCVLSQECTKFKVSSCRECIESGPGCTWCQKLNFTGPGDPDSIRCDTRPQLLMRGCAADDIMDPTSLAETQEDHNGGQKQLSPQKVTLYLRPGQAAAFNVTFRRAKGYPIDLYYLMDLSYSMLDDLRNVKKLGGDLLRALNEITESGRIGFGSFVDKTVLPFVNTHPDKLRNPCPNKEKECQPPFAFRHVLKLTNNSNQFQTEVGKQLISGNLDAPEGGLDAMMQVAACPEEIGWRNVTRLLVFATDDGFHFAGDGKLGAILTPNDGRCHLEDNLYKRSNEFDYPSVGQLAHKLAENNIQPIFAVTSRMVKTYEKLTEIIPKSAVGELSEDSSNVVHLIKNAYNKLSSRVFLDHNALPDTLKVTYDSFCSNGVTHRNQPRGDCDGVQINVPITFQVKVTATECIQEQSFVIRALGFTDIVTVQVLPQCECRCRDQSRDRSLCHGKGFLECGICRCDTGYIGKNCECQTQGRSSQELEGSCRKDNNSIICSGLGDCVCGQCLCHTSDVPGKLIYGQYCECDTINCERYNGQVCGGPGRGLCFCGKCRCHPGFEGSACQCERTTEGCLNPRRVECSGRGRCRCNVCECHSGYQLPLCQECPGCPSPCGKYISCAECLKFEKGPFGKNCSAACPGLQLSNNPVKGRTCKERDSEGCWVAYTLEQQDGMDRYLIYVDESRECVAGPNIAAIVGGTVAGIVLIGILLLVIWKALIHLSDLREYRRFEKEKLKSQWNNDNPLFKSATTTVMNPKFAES

This test addresses Integrin beta-2 (Homo sapiens) + Integrin alpha-M (Homo sapiens) (UniProt P05107+P11215). The test can be described thus: antagonists of integrin CD11b/CD18-fibrinogen binding – K562 cells, luminescence, primary screen (AID 1497). The conditions noted are these: K562 CD11b/CD18 adhesion to fibrinogen, ATPlite luminescence; at 10 µM; active compounds read high; Mn2+ added to activate the integrin.
As for `Cc1ccccc1NC(=O)CSC1=NCCN1`, the inhibition was -19.9%.

In the case of `OC(COCC1COc2ccccc2O1)CN1CCN(c2ccc(F)cc2)CC1` (stereo unspecified), the inhibition is -1.1%.

In the case of `C=CCNC(=S)NNC(=O)COc1c(Cl)cc(Cl)cc1Cl`, the inhibition was -6.9%.

As for `CCn1c2ccccc2c2cc(NC(=O)COC(=O)c3ccccc3Br)ccc21`, the inhibition is 2.2%.

`O=C(CC(O)(C(F)(F)F)C(F)(F)F)Nc1ccc(Cl)c(Cl)c1`: the inhibition was 89.5% (active).

Take `COC(=O)N/N=C/c1ccc(-c2ccc(Cl)c(Cl)c2)o1`: the inhibition was 9.8%.

On to `N/C(=N\OC(=O)Nc1ccc(Cl)c(Cl)c1)c1ncc(C(F)(F)F)cc1Cl`, for which the inhibition was -4.4%.

On to `Cc1ccc(NC(=S)NC(=O)/C=C/c2ccc(Cl)cc2)cc1`, for which the inhibition was 7.2%.

Consider `Cc1ccc2[nH]cc(CCNC(=O)c3ccc([N+](=O)[O-])cc3)c2c1`, for which the inhibition is -25.6%.

With `Cc1ccc2nc(SCc3cn4c(C)cc(C)nc4n3)[nH]c2c1`, the inhibition was -5.6%.

Take `COc1ccc(C(=O)Nc2ccccc2C(=O)N/N=C/c2ccc(O)c(OC)c2)cc1`: the inhibition was 106%.

As to `CCCc1c(C)nc2c(Br)cccc2c1Cl`, the inhibition is 13.2%.

On to `O=C(OCc1ccc(Br)cc1)c1cccc(-c2nnc(-c3ccccc3)o2)c1`, for which the inhibition was 6.5%.

As for `CN(Cc1cccs1)C(=O)Cc1c[nH]c2ccccc12`, the inhibition was -17.9%.

With `CC(Sc1nc2cc(Cl)ccc2s1)C(=O)Nc1ccc2c(c1)OCO2` (stereo unspecified), the inhibition was 82.9%.

As for `O=C(NCC1CCCO1)/C(=C/c1ccc(Cl)cc1)NC(=O)c1ccccc1` (stereo unspecified), the inhibition is 2.4%.

For `Cc1c(C(=O)NCCN2C(=O)S/C(=C\c3cccs3)C2=O)cccc1[N+](=O)[O-]`, the inhibition is 7%.

With `Cc1nc2ccccc2cc1O`, the inhibition is 20.1%.

Regarding `CCOC(=O)c1cc(NC(=O)c2cccnc2)cc(C(=O)OCC)c1`, the inhibition is -52.6%.

Consider `CC1CCN(c2ccc(C(=O)NCc3ccc4c(c3)OCO4)cc2[N+](=O)[O-])CC1`, for which the inhibition was 6.9%.

`Nc1nc(CC(=O)CSc2ccc(Cl)cc2)nc(Nc2ccc(F)cc2)n1`: the inhibition is -3.1%.

For `COC(=O)c1ccccc1NC(=O)c1ccccc1NS(C)(=O)=O`, the inhibition was -14.9%.

As for `CCC(=O)Nc1ccc2c(c1)nc(CCN1CCN(C)CC1)n2C`, the inhibition is 3.3%.

Take `C/C(=N/NC(=O)C1COc2ccccc2O1)c1ccco1` (stereo unspecified): the inhibition was 4.4%.

For `CCCCn1c(=O)c(CCC(=O)OCC(=O)Nc2ccc(C)c(Cl)c2)nc2ccccc21`, the inhibition was 6.4%.

`CC(C)(C)OC(=O)N/N=C/c1ccc(C(=O)O)cc1`: the inhibition is -1.8%.

These data come from PubChem BioAssay AID1497 (Sanford-Burnham Center for Chemical Genomics, 2009).
